Rows were chosen to be rich in hits. Some 7.9% of all compounds tested hit in one or more screens of this group.
Lassa entry inh: inhibitors of Lassa virus binding or cell entry; Potency, µM (top dose mostly 37.9 µM), inactives show top-dose activity change, negative = inhibition, actives largely listed as inhibitors; hit rate 1.2% among 300,000; Lassa virus pseudotype entry inhibition, cell reporter; calls by dose curve; tested in HEK293 cells; also: potency is read from the fitted curve at half-maximal effect; nearly all actives have a fitted effect of over 50% in size
MARV entry inh: Marburg virus entry inhibition. hit rate 1.8% among 300,000. Marburg virus pseudotyped entry inhibition, cell reporter. Potency, µM (top dose mostly 37.8 µM), for the others: top-dose activity change, negative = inhibition, most hits filed as inhibitors; calls by dose curve; tested in HEK293 cells; also: potency is read from the fitted curve at half-maximal effect
FMDV antiviral: blocks foot and mouth disease virus; Potency, µM (titrated, usually from 57.9 µM), for inactives: at the highest dose activity change, negative = inhibition, actives largely listed as inhibitors; hit rate 1.2% among 410,000; FMDV antiviral cell-based qHTS; calls by dose curve; tested in HEK293T cells; also: read-out not given here; potency is read from the fitted curve at half-maximal effect; nearly all actives have a fitted effect of over 45% in size
HCMV antiviral: human cytomegalovirus inhibition | hit rate 4.5% among 410,000 | HFF cells, HCMV-luciferase reporter, 72 h; hits give low values | activity change, negative = inhibition, % at 57.5 µM; in the data active = activity change below about -60%; inconclusive = no clear call, values can overlap the other calls; inactive = above about -39%
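Two-dose cell screen: HFF monolayers treated with compounds and infected with luciferase-expressing HCMV at 1 PFU/cell, 72 h at 37C, then lysed for luciferase measurement.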
HCV inh: blocks hepatitis C virus; Huh7.5.1 HCVcc-Cre infection, luciferase reporter, 44 h; Potency, µM (highest dose often 41.8 µM), for inactives: at the top dose activity change, negative = inhibition, actives largely listed as inhibitors; hit rate 3.4% among 340,000; AID 651820; active = well fitted inhibition curve with a large enough effect; inconclusive = small, poorly fitted or top-dose-only effect, or another doubt; inactive = no such curve, though single readings can be large or run the other way; also: potency is read from the fitted curve at half-maximal effect
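Whole-lifecycle infectious HCVcc-Cre system; cells 1,000/well, compound then virus (~0.5 moi) added 4 h after plating, 44 h culture. Luciferase read 15 sec following 15 min substrate incubation, room temp.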
The depositor's hits bear a star; ? = inconclusive; nt = no result shown; ! = not confirmed by another sample; [ ] = dose if it differs, or a comment. % is scaled to controls: 0 for no effect and ±100 for the full control effect.

SMILES | Lassa entry inh | MARV entry inh | FMDV antiviral | HCMV antiviral | HCV inh
COc1ccc(-c2cc(C(F)(F)F)nc(SCC(=O)NCC(C)C)n2)cc1OC | ? | 2%[46.1 µM] | -17% | -7 | nt
CC1CCN(CCCNC(=O)c2ccc3c(Cl)c4c(nc3c2)CCCC4)CC1 | ? | 10µM* | -26% | ? | 8.9µM*
COc1ccc(-n2nc(C(=O)Nc3cc(OC)c(OC)c(OC)c3)c(=O)n(C)c2=O)cc1 | 13%[46.1 µM] | nt | 5% | 43 | nt
O=C(c1ccccn1)N(CCO)C(c1ccccc1)c1nc2ccccc2[nH]1 (stereo not drawn) | nt | nt | nt | 23 | nt
CCCN1C(=O)C[C@H](S(=O)(=O)c2ccccc2)[C@H]1c1ccc(C#N)cc1 | nt | nt | nt | -19 | nt
COc1ccc(C(=O)O/N=C(\N)Cc2cccs2)cc1OC | 1.8µM* | ? | 4% | 16 | ?
Cc1cc(Br)ccc1NC(=O)c1sc2ncnc(N3CCN(c4ccccn4)CC3)c2c1C | ? | ? | -29% | 2 | ?
CC(C)=CCCC(C)CN1CCC(N2CCC(C(=O)NC(C)C)CC2)CC1 (stereo not drawn) | nt | nt | ? | -30 | 2.8µM*
Nc1ccc(S(=O)(=O)Nc2nccc(/C=C/c3cccc(Br)c3)n2)cc1 | ? | ? | -20% | -73* | 16%
COc1ccc(CN2CCCC(c3nc(C)ncc3-c3ccc(F)cc3)C2)c(OC)c1OC (stereo not drawn) | nt | nt | -10% | nt | nt
Cc1ccc2c(c1)sc(-c1ccc(N(C)C)cc1)[n+]2C | nt | nt | ? | -96* | 3.5µM*
COc1ccc(/C=C/C(=O)c2ccc3ccccc3c2O)cc1CN1CCOCC1 | 19% | 2% | ? | -21 | -20%
Cc1ccccc1N1CCN(C2CCCN(C(=O)c3cn4cccc(C)c4n3)C2)CC1 (stereo not drawn) | nt | nt | 45µM* | -32 | 11µM*
CCC1CN(C(=O)NCc2ccccc2)c2cc(C)ccc2O1 (stereo not drawn) | ? | -26% | -3% | ? | -10%
CCN(CC)c1nc(-c2ccccn2)nc(-c2ccccc2)c1C#N | ? | 6.3µM* | ? | -93* | 6.3µM*
CN(C)c1ccc(C=C2SC(=S)NC2=O)cc1 | -21%[46.1 µM] | ? | 27% | 33 | 3%
CCCCCCCCCCCCCCCCCCOC[C@H](COP(=O)([O-])OCC[N+](C)(C)C)OC(C)=O | nt | nt | -12%[6.7 µM] | nt | nt
CC(C)(C)C(=O)N(Cc1ccc(Cl)cc1)c1cnccn1 | nt | nt | ? | -64* | ?
O=C(Nc1ncc(Cc2ccccc2)s1)C1CCCO1 (stereo not drawn) | 15µM* | ? | 18% | 25 | 5%
Nc1ccccc1N1CCN(C(=O)c2ccccc2)CC1 | 2% | -13% | -10% | -21 | -7%
CC1(C)CC(=O)c2cc(-c3nc(-c4ccc(Br)cc4)cs3)c(=O)n(-c3ccccc3)c2C1 | 1%[46.1 µM] | 0%[46.1 µM] | -13% | -10 | nt
COc1ccc(C2C(C(=O)O)CC(=O)N2C2CCCCC2)cc1 (stereo not drawn) | -10% | 26% | -12% | -11 | 5%
CC(C)N(C(=O)[C@H]1CC(CC(=O)NCc2cccc(C(F)(F)F)c2)C(=O)N2CCc3c([nH]c4ccccc34)[C@]12C)C(C)C (stereo partly drawn) | nt | nt | ? | 14 | 10µM*
CCCNC(=O)OC[C@H]1O[C@H](CCO/N=C2\C[C@@H](O)[C@@H](O)[C@@H]3[C@@H]4C(=O)N(CC)C(=O)[C@@H]4CC[C@@H]23)C=C[C@@H]1Oc1ccc(OC)cc1 | nt | 0%[14.2 µM] | nt | nt | nt
CCOc1ccc2[nH]c(=O)c(CN(CCN3CCCC3)C(=S)Nc3ccccc3OCC)cc2c1 | nt | nt | -16% | -64* | ?
SMILES | Lassa entry inh | MARV entry inh | FMDV antiviral | HCMV antiviral | HCV inh
Clc1ccc2c(c1)C(N1CCNCC1)=Nc1ccccc1O2 | ? | 10µM*! | 2% | -38 | ?
COc1ccc(N2C(=O)/C(=C/c3cc(C)n(-c4ccc(C)cn4)c3C)C(=O)NC2=S)c(OC)c1 | nt | nt | 32µM* | 27 | 10%
Cc1cc(N2C(=O)C(=O)/C(=C(\O)c3ccc(F)cc3)[C@@H]2c2ccc(F)cc2)no1 | nt | 2% | nt | nt | nt
COc1ccc(N2CCN(c3ccc(-c4nc(-c5ccccc5C)no4)cc3[N+](=O)[O-])CC2)cc1 | 5%[46.1 µM] | ? | -13% | 4 | nt
COCCC(=O)N1CCC(Oc2ccc(C(=O)N3CCCC(COC)C3)cc2)CC1 (stereo not drawn) | 0% | 12% | 2% | 19 | 7%
COc1cc(CNC(C)C23CC4CC(CC(C4)C2)C3)ccc1OCC(=O)NC(C)(C)C (stereo not drawn) | ? | 6.3µM* | -9% | ? | ?
Cc1cc(C)cc(C(O)c2ncc(-c3ccccc3)[nH]2)c1 (stereo not drawn) | nt | nt | 59% | 25 | nt
COc1ccc(OC)c(CNc2ccc([N+](=O)[O-])cc2C)c1 | -1% | -27%[46.1 µM] | ? | -91* | -21%
O=C1c2[nH]nc(-c3ccccc3O)c2C(c2cccc(OCc3ccccc3)c2)N1CCCO (stereo not drawn) | ? | ? | 0% | 5 | nt
CC(=O)Nc1ccc(N/C(C)=C/C(=O)c2cccnc2)cc1 | 18% | -2% | 10% | -61* | 0%
COc1ccc(NC(=O)c2c(C)oc3ccc(O)c(CN4CCN(Cc5ccccc5)CC4)c23)cc1Cl | 7.9µM* | ? | -19% | -14 | nt
[O-]/C(=C(\C(=S)Nc1ccccc1F)[n+]1ccccc1)c1ccc(-c2ccccc2)cc1 | 3% | 23% | 34% | 64 | 25%
COc1ccc(C(=O)Nc2ccc(C)c(S(=O)(=O)N3CCCCCC3)c2)cc1 | ? | ? | 20µM* | -65* | 32µM*
Cc1cc(Br)ccc1NC(=O)C(Cc1ccccc1)NS(=O)(=O)c1ccc(Br)s1 (stereo not drawn) | -1%[46.1 µM] | 3%[46.1 µM] | -18% | -104* | nt
Cc1ccc(NC(=S)N2CCCC(c3nc4ccc(C)cc4[nH]3)C2)c(C)c1 (stereo not drawn) | -13% | ? | nt | -15 | 10µM*
C[C@H]1CN=C(N(C)C)N1CC1CCC(C(C)(C)C)CC1 (stereo partly drawn) | nt | nt | ? | -10 | ?
CCC(CO)Oc1cc(NCc2ccc(OC)cc2)c2ncn(C(C)C)c2c1 (stereo not drawn) | nt | nt | 4% | 16 | ?
CN(C)S(=O)(=O)c1ccc(Cl)c(NC(=O)CSc2nc3c(cc2C#N)C(=O)CC(C)(C)C3)c1 | ? | -6% | ? | ? | -6%
N#CCC(=O)Nc1ccc(C(=O)N2CCN(c3ccccn3)CC2)cc1 | 20% | 1%[46.1 µM] | 9% | -29 | 6%
COC1CC2C=C(C)C=CC=CC(=O)NC(c3ccccc3)CC=CCCC(O)CC(=O)C2=C1O (stereo not drawn) | nt | nt | 2.5µM* | -100* | nt
CCCCn1nc(C(=O)NCC(c2cccs2)N2CCOCC2)c2ccccc2c1=O (stereo not drawn) | nt | nt | 32µM* | ? | ?
COc1cccc(C(C)NC(=O)Nc2ccccc2Cl)c1 (stereo not drawn) | ? | -25% | -13% | -64* | -28%
O=C(Nc1ccc(OCC(=O)N2CCC(Cc3ccccc3)CC2)cc1)c1ccco1 | -19% | -2% | -16% | -83* | -29%
Cc1oc(-c2cccc(Cl)c2)nc1CN1CCC(C(=O)NCCCN2CC(C)CC(C)C2)CC1 (stereo not drawn) | nt | nt | -29% | nt | 1.1µM*
C[C@@H]1CC=C[C@H]2[C@H]1C(=O)N(Cc1ccccc1)[C@H]2c1ccc2ccccc2c1 | nt | nt | ? | -36 | 17%[8.37 µM]
CC(=O)NC(Cc1ccc(O)cc1)C(=O)O (stereo not drawn) | nt | nt | nt | 12 | nt
CCN(CC)CCCCCCCCOC(=O)c1cc(OC)c(OC)c(OC)c1 | ? | 23µM* | -8% | 29 | 0.56µM*
